Compound activity (PubChem BioAssay)
Shown is part of a subset that was picked to be rich in hits.
DT40 TDP1 no CPT: qHTS for Inhibitors of human tyrosyl-DNA phosphodiesterase 1 (TDP1): qHTS in cells in absence of CPT | DT40 Tdp1-/- hTDP1 cells, no CPT, ATP luminescence, 48 h | Potency, µM (highest dose often 46.2 µM), without a hit: top-dose activity change, negative = growth inhibition, actives largely listed as inhibitors | 420,000 tested, 15% active | AID 686978, 2013; note: potency is the fitted concentration of half-maximal effect; nearly all actives have a fitted effect of over 55% in size
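DT40 Tdp1-/-;hTDP1 cells, no CPT (DMSO vehicle only), 400 cells/well; compounds pin-transferred; ≥48 hr, 37 °C; CellTiter-Glo 30 min RT dark, luminescence read.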
HT1080NT lethal: kills 2HG-producing HT-1080-NT fibrosarcoma cells. Potency, µM (titrated, usually from 46.1 µM), without a hit: top-dose activity, negative = less viability, most hits filed as cytotoxic. HT-1080-NT fibrosarcoma viability, CellTiter-Glo ATP luminescence, 48 h. AID 686970. 360,000 tested, 1.6% active;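 note: NT is the 2HG producing partner of a matched IDH1 knockdown line; potency is the fitted concentration of half-maximal effect; 0% = DMSO-treated cells and -100% = media-only wells without cells; nearly all actives have a fitted effect of over 55% in size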
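Fibrosarcoma NT cells, 750 per well in 5% FBS RPMI, were exposed to compound for 48 hours. Viability: CellTiter-Glo luminescence.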
TDP1 cell CPT: DT40-hTDP1 cell growth loss with CPT; chicken DT40 Tdp1-/-;hTDP1 cells + 20 nM CPT, ATP luminescence, 48 h; Potency, µM (titrated, usually from 46.2 µM), inactives show at the highest dose activity change, negative = growth inhibition, hits mostly inhibitors; 420,000 tested, 12% active; AID 686979; note: potency is the fitted concentration of half-maximal effect; nearly all actives have a fitted effect of over 55% in size
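Chicken DT40 Tdp1-/- cells stably complemented with human TDP1 were seeded at 400 cells/well in medium containing 20 nM camptothecin, exposed to pin-transferred compounds, and grown at 37 °C for at least 48 hr. Viability was read as ATP luminescence.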
12-LOX inh: blocks human arachidonate 12S-lipoxygenase; 580,000 tested, 1.1% active; Potency, µM (series often up to 108 µM), inactives show top-dose activity change, negative = inhibition, usual class: inhibitors; purified 12hLO, xylenol orange hydroperoxide absorbance; P18054; note: potency is the fitted concentration of half-maximal effect
Target sequence (P18054 whole entry, looked up): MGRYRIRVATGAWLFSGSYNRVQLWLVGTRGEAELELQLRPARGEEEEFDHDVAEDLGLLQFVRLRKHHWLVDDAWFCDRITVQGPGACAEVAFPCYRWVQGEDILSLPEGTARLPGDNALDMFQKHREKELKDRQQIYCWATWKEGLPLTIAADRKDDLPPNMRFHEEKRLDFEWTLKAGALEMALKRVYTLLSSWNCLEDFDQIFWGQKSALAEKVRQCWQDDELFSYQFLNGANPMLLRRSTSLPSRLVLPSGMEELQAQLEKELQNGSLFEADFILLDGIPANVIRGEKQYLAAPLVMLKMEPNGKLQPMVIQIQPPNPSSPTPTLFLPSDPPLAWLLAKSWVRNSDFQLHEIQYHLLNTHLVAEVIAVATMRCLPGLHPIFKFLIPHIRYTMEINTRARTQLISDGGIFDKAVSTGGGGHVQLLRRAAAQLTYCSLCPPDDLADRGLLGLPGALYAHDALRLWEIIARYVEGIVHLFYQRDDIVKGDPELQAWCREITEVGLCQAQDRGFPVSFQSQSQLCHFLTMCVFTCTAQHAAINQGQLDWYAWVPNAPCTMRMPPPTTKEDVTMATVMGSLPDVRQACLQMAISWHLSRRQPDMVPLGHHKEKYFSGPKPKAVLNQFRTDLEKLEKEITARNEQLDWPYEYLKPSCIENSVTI
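Purified human 12hLO (150 nM final) in 25 mM Hepes, 0.01% Triton X-100, pH 7.0 was preincubated 15 min at room temperature with compound. Then 40 uM arachidonic acid was added, 30 min. Hydroperoxide was read by Fe-XO absorbance ratio 573/405 nm.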
IL1B secr inh: blocks inflammasome-driven IL-1 beta release; THP-1 LPS/ATP IL-1B secretion, AlphaLISA, 16 h; stronger effect = lower value; activity change, % at 57.5 µM; 360,000 tested, 4.7% active; in the data active = activity change below about -50%; inconclusive = mostly about -30% to -49%
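Secreted IL-1B measured by AlphaLISA bead assay after 16 h compound exposure of THP-1 cells; compounds (final up to 57.5 uM) added 1 h before LPS (250 ng/mL) and ATP (1.25 mM) stimulation; lower signal means less secretion.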
HT1080 IDH1KD tx: toxicity to HT-1080 IDH1 knockdown cells (counter line); HT-1080 IDH1 knockdown viability, ATP luminescence, 48 h; 360,000 tested, 2% active; Potency, µM (titrated, usually from 46.1 µM), for the others: top-dose activity, negative = toxicity, hits mostly cytotoxic;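 note: potency is the fitted concentration of half-maximal effect; 0% = DMSO wells and -100% = cell-free medium wells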
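HT-1080-IDH1KD cells (IDH1 knocked down), 750/well in RPMI with 5% FBS, treated with compound 48 h at 37 degrees C. Viability by CellTiter-Glo luminescence, normalised to DMSO and no-cell wells; concentration-response curves classed.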
Numbers without * were called inactive; [ ] = remark or other dose. Unless noted, calls come from the whole dose curve; as a rule, active = well fitted curve in the direction sought with a large enough effect; inconclusive = small, poorly fitted or top-dose-only effect, or another doubt; inactive = no such curve, though single readings can be large; an effect the other way counts as inactive or inconclusive. Unless noted, % is set by controls: 0 for no effect and ±100 for the full control effect.

`CCOc1ccc(CCN2C(=O)C(=O)N([C@@H](Cc3ccc(O)cc3)CN3CCC[C@H]3CN3C(=O)C(=O)NC[C@@H]3Cc3ccc(O)cc3)C[C@@H]2Cc2ccccc2)cc1` gave DT40 TDP1 no CPT inconclusive, HT1080NT lethal -5.4%, TDP1 cell CPT inconclusive, 12-LOX inh -8.0%, IL1B secr inh 0.0 and HT1080 IDH1KD tx -4.0%.
`Cc1ccc(C)c(CS(=O)(=O)c2cn(CC(=O)N3CCC(C)CC3)c3ccccc23)c1` gave DT40 TDP1 no CPT 16.4µM*, HT1080NT lethal 5.3%, TDP1 cell CPT inconclusive, 12-LOX inh 1.0%, IL1B secr inh -18.3 and HT1080 IDH1KD tx 0.0%.
For OC1CCC(NCc2ccc(-c3cnc4c(OCc5ccccc5)nccn34)cc2)CC1 (configuration not stated) the results were 12-LOX inh -1.4%[176 µM].
CCOC(=O)c1sc2nc(-c3ccco3)c3c(c2c1N)CC(C)(C)OC3 was read as DT40 TDP1 no CPT 20.6µM*, HT1080NT lethal -0.1%, TDP1 cell CPT 20.6µM*, 12-LOX inh inconclusive, IL1B secr inh -52.6* and HT1080 IDH1KD tx -10.9%.
Screening COc1ccc(C(CNC(=O)c2cc(S(=O)(=O)N3CCN(c4ccccc4)CC3)ccc2Cl)N(C)C)cc1 (configuration not stated) returned DT40 TDP1 no CPT 18.4µM*, HT1080NT lethal inconclusive, TDP1 cell CPT 20.6µM*, 12-LOX inh -6.2%, IL1B secr inh inconclusive and HT1080 IDH1KD tx inconclusive.
O=C(NCCc1c[nH]c2ccccc12)C(=O)NCC1OCCN1S(=O)(=O)c1ccc(F)cc1 (configuration not stated) was read as DT40 TDP1 no CPT inconclusive, HT1080NT lethal -0.2%, TDP1 cell CPT inconclusive, 12-LOX inh 6.9%, IL1B secr inh 13.8 and HT1080 IDH1KD tx 0.7%.
`O=C(CSc1oc(-c2cccs2)nc1S(=O)(=O)c1ccccc1)Nc1ccc(F)cc1` gave DT40 TDP1 no CPT inconclusive, TDP1 cell CPT 16.4µM* and 12-LOX inh -22.0%.
For C/C(=N\Nc1ccc(C)c(Cl)c1)c1ccncc1 the results were DT40 TDP1 no CPT inconclusive, HT1080NT lethal -21.4%, TDP1 cell CPT -5.3%, 12-LOX inh 44.7µM*, IL1B secr inh -25.4 and HT1080 IDH1KD tx -12.1%.
For Cc1ccc(OCC(O)CN2CCN(CC(O)COC(C)C)CC2)c(C(C)(C)C)c1 (configuration not stated) the results were DT40 TDP1 no CPT inconclusive, HT1080NT lethal inconclusive, TDP1 cell CPT inconclusive, 12-LOX inh -4.8%, IL1B secr inh -24.7 and HT1080 IDH1KD tx inconclusive.
`O=C(Nc1ccc(Br)cc1)c1ccc(F)c(S(=O)(=O)NC2CCCCCC2)c1` gave DT40 TDP1 no CPT 1.64µM*, TDP1 cell CPT 2.91µM* and 12-LOX inh 3.8%.
Screening CCOc1cc(/C=N/O)ccc1OCc1ccc([N+](=O)[O-])cc1 returned DT40 TDP1 no CPT -29.4%, HT1080NT lethal -10.1%, TDP1 cell CPT inconclusive, 12-LOX inh 17.6%, IL1B secr inh 4.8 and HT1080 IDH1KD tx -11.4%.
For CON(C)C(=O)CCN(Cc1ccccc1)C(=O)OC(C)(C)C the results were DT40 TDP1 no CPT inconclusive, HT1080NT lethal 26.5%, TDP1 cell CPT inconclusive, 12-LOX inh inconclusive, IL1B secr inh -2.6 and HT1080 IDH1KD tx 8.7%.
Screening COc1ccc(CCN2C(=O)N(c3ccc(C)cc3)C(=O)C2CC(=O)Nc2ccc(OC)cc2)cc1 (configuration not stated) returned DT40 TDP1 no CPT inconclusive, TDP1 cell CPT 20.6µM* and 12-LOX inh -21.8%.
CCN(CC)Cc1ccc(Nc2ccnc3cc(Cl)ccc23)cc1O was read as DT40 TDP1 no CPT 6.51µM* and TDP1 cell CPT 7.31µM*.
`CC(=O)N1CCC(N2CCC3(CC2)CC(C(=O)N2CCOCC2)N(C)C3)CC1` (configuration not stated) gave 12-LOX inh 138.4%.
For Cc1ccc(C(=O)OCc2nc(N)c3ccccc3n2)cc1 the results were 12-LOX inh 17.5%.
`COCCn1c(C)c(C)c(S(=O)(=O)c2ccc(F)cc2)c1NC(=O)C1CCCO1` (configuration not stated) gave 12-LOX inh -6.8%.
Screening CNC(=S)/N=C/NOCc1ccc(Cl)cc1Cl returned DT40 TDP1 no CPT 20.6µM*, HT1080NT lethal inconclusive, TDP1 cell CPT inconclusive, 12-LOX inh inconclusive, IL1B secr inh -51.2* and HT1080 IDH1KD tx inconclusive.
Screening O=C(N/N=C\c1ccncc1)c1ccccc1O returned DT40 TDP1 no CPT -4.2%, HT1080NT lethal -10.3%, TDP1 cell CPT 24.3%, 12-LOX inh -1.1%, IL1B secr inh 0.0 and HT1080 IDH1KD tx -4.9%.
CC(C)C(NC(=O)c1ccc(C(C)(C)C)cc1)C(=O)Nc1cccc(S(N)(=O)=O)c1 (configuration not stated) was read as DT40 TDP1 no CPT -2.9%, HT1080NT lethal inconclusive, TDP1 cell CPT 4.6%, 12-LOX inh -14.4%, IL1B secr inh -52.0* and HT1080 IDH1KD tx -2.6%.
`Cc1ccc(-n2nc3ccc(NC(=O)c4cccc([N+](=O)[O-])c4C)cc3n2)cc1` gave DT40 TDP1 no CPT inconclusive, HT1080NT lethal inconclusive, TDP1 cell CPT -4.9%, 12-LOX inh -0.8%, IL1B secr inh 34.7 and HT1080 IDH1KD tx inconclusive.
O=C(Nc1ccc(N2CCCC2)c(Cl)c1)c1ccc(Br)o1 was read as DT40 TDP1 no CPT inconclusive, HT1080NT lethal inconclusive, TDP1 cell CPT 18.4µM*, 12-LOX inh inconclusive, IL1B secr inh -27.2 and HT1080 IDH1KD tx inconclusive.
Screening Cc1ccn2c(=O)c(NC(=O)c3cccc([N+](=O)[O-])c3C)c(C)nc2c1 returned DT40 TDP1 no CPT 18.4µM*, TDP1 cell CPT 14.6µM* and 12-LOX inh -26.3%.
For NC(=O)c1ccc(COC(=O)c2ccc(Cl)cc2)cc1 the results were 12-LOX inh 6.7%.
`O=C(COC(=O)C1(c2ccccc2F)CCCC1)NCc1cccs1` gave DT40 TDP1 no CPT 23.1µM*, HT1080NT lethal -10.5%, TDP1 cell CPT inconclusive, 12-LOX inh 3.5%, IL1B secr inh inconclusive and HT1080 IDH1KD tx -1.5%.
For COC(=O)c1sc(-c2ccc(Cl)cc2)cc1NC(=O)/C=C/C(=O)O the results were DT40 TDP1 no CPT 6.51µM*, HT1080NT lethal inconclusive, TDP1 cell CPT 5.8µM*, 12-LOX inh 0.0%, IL1B secr inh -95.0* and HT1080 IDH1KD tx inconclusive.
